A short description of assay [1]: Nuclear factor erythroid 2-related factor 2/antioxidant responsive element (Nrf2/ARE) small molecule agonists: qHTS cell viability counter screen in human keratinocytes (AID 1919968; active = well fitted curve in the direction sought with a large enough effect in the repeat runs; an effect the other way counts as inactive or inconclusive; also: nearly all actives have a fitted effect of over 55% in size). The essentials:
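CellTiter-Fluor fluorescence, read 1 h after reagent, gave viability in the same wells as the ARE-luciferase assay. KeratinoSens cells (1,500/well) had 23 h compound exposure at 37 C/5% CO2 following 5 h plating.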
For orientation: In qHTS, concentration-response curves come from the screen itself.

Assay [2] can be described thus: Nuclear factor erythroid 2-related factor 2/antioxidant responsive element (Nrf2/ARE) small molecule agonists: luciferase reporter gene qHTS assay in human keratinocytes (AID 1919969; also: nearly all actives have a fitted effect of over 35% in size; also: potency is read from the fitted curve at half-maximal effect). (A reporter such as luciferase makes a cellular process visible.)
The target of assay [3] is Gonadotropin-releasing hormone receptor (Homo sapiens) (UniProt P30968). Kind of assay: Human gonadotropin-releasing hormone receptor (GnRHR) small molecule agonists, calcium flux assay in GnRHR-HEK293 cells (AID 1920063). Also: nearly all actives have a fitted effect of over 35% in size. The essentials: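 Agonist mode: compounds at 15 concentrations, in triplicate, went onto calcium dye-loaded GnRHR-HEK293 cells. Intracellular calcium was then followed as 480/540 nm fluorescence at 1 s intervals over 3 min.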
Chain of Gonadotropin-releasing hormone receptor (Homo sapiens) (P30968 whole entry, looked up): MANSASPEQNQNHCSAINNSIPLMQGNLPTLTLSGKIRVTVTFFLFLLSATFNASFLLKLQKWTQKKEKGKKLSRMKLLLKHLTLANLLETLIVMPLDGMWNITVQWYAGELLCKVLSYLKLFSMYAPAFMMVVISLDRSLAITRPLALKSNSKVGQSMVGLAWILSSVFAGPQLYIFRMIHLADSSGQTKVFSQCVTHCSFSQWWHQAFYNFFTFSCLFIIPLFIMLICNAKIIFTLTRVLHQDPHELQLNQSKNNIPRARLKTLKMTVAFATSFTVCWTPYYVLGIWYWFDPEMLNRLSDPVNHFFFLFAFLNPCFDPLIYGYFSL
A general note: Calcium flux is commonly read through the fluorescence of an indicator in the cells.

The target of assay [4] is KiSS-1 receptor (Homo sapiens) (UniProt Q969F8). Kind of assay: Human kisspeptin (KISS1R) small molecule agonists, calcium flux assay in KISS1R-HEK293 cells (AID 1920064; active = well fitted curve in the direction sought with a large enough effect in the repeat runs; an effect the other way counts as inactive or inconclusive). The essentials:
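Agonist mode: intracellular calcium rise tracked at 1 s intervals over 3 min (480/540 nm) immediately after compound addition to dye-loaded KISS1R-HEK293 stable cells. Each compound tested at 15 concentrations in triplicate.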

Assay [5] in a line: G protein-coupled receptor (GPCR) small molecule agonists, calcium flux assay: HEK293 wild type cell line counter screen (AID 1920065). The essentials: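 Calcium flux counter screen: compound added in agonist mode at 15 concentrations in triplicate to dye-loaded parental HEK293 cells. Fluorescence (480/540) read kinetically for 3 min; ATP served as positive control.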
Assay [6] is described as follows: p53 small molecule agonists, cell-based qHTS assay with human liver microsomes: qHTS cell viability counter screen (AID 1963579). Also: nearly all actives have a fitted effect of over 45% in size. In outline: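 Metabolically activated exposure: compounds, human liver microsomes and NADPH (0.5 mg/mL final apiece) were added to p53RE-bla cells seeded 5 h earlier, left 16 h at 37 C, and then assessed for viability by CellTiter-Glo luminescence.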

A short description of assay [7]: p53 small molecule agonists, cell-based qHTS assay with rat liver microsomes: qHTS cell viability counter screen (AID 1963580). Also: nearly all actives have a fitted effect of over 45% in size. In outline:
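Cytotoxicity counter screen: intracellular ATP read by CellTiter-Glo luminescence in the p53 reporter wells. HCT-116 p53RE-bla cells were treated for 16 h at 37 C alongside rat liver microsomes and NADPH, each 0.5 mg/mL final.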

A short description of assay [8]: p53 small molecule agonists, cell-based qHTS assay: qHTS cell viability counter screen (AID 1963581). Also: nearly all actives have a fitted effect of over 45% in size. In outline:
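Counter screen read by CellTiter-Glo luminescence (ATP content, 30 min at room temperature), run in the same wells as the beta-lactamase reporter read. HCT-116 p53RE-bla cells saw compounds for 16 h at 37 C.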

Assay [9] can be described thus: cAMP Responsive Elements (CRE) small molecule agonists, cell-based qHTS assay (AID 1963590). In outline: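 Agonist mode: compound added to CRE-bla HEK 293T cells (2,000/well, 18 h after plating) for 3 h at 37 C/5% CO2. Reporter activity detected via FRET beta-lactamase substrate, 2 h room-temperature loading.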
Assay [10] in a line: cAMP Responsive Elements (CRE) small molecule antagonists, cell-based qHTS assay (AID 1963591; active = well fitted inhibition curve with a large enough effect in the signal ratio in the repeat runs, not every such curve was filed as active; the % refers to the signal ratio). In outline:
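Antagonist mode: compounds are added alongside the adenylyl cyclase activator NKH477 (0.25 uM final) to CRE-bla HEK293T cells for 3 h. LiveBLAzer FRET substrate, 2 h at room temperature, reports bla expression.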

For assay [11], the target named is Beta-2 adrenergic receptor (Homo sapiens) (UniProt P07550). Kind of assay: Adrenergic beta2 receptor (ADRB2) small molecule antagonists, cell-based qHTS assay (AID 1963592). Also: series mostly up to about 92 µM; nearly all actives have a fitted effect of over 50% in size. In outline: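 Assay format: CHO-ADRB2 cells, 18-20hr seeding at 37C/5% CO2, then compound plus 1nM isoproterenol agonist mix for 0.5hr RT. Homogeneous time-resolved fluorescence cAMP detection after 1hr, expressed as 665/615 nm ratio.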
Chain of Beta-2 adrenergic receptor (Homo sapiens) (P07550 whole entry, looked up): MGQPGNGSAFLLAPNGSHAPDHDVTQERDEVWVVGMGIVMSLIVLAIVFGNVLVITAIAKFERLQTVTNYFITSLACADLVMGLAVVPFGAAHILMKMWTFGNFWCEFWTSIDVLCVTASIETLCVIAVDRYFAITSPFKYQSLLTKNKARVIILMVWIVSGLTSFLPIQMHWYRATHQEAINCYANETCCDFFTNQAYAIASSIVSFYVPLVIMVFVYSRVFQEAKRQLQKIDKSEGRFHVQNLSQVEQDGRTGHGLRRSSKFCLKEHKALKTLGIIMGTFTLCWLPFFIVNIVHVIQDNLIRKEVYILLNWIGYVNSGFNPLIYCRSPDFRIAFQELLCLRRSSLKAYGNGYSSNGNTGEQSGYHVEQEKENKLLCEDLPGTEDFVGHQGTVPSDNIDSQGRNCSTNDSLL

Assay [12] has the same target. Kind of assay: Adrenergic beta2 receptor (ADRB2) small molecule agonists, cell-based qHTS assay (AID 1963593).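 Also: CHO cells stably overexpressing human ADRB2.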 The essentials:
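CHO cells stably over-expressing ADRB2 were plated overnight at 37C, then dosed with compounds plus a stimulation mix containing 100uM IBMX and 25uM Ro-20-1724 for 0.5hr at room temperature. cAMP was measured by HTRF competition, 1hr.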

In assay [13] the target is D(2) dopamine receptor (Homo sapiens) (UniProt P14416). Kind of assay: Dopamine D2 receptor (DRD2) small molecule agonists, cell-based qHTS assay (AID 1963594). Also: nearly all actives have a fitted effect of over 35% in size. In outline:
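cAMP accumulation in DRD2-HEK293 cells measured by HTRF after 1 h detection; compounds added 10 min before NKH477 (200nM […]) forskolin-analogue stimulation, 30 min at room temperature, with Ro20-1724 present at 0.1 mM final.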

The target is the same in assay [14]. Kind of assay: Dopamine D2 receptor (DRD2) small molecule antagonists, cell-based qHTS assay (AID 1963595; active = well fitted inhibition curve with a large enough effect in the signal ratio in the repeat runs, with a control signal flat; the % refers to the signal ratio). The essentials:
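HEK293 cells stably expressing DRD2 were preincubated with 0.1 mM Ro20-1724, then with compound for 10 min at room temperature. Cells were stimulated with 200 nM NKH477 plus 12 nM quinpirole for 30 min, and cAMP was read by HTRF.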

Assay [15] addresses 5-hydroxytryptamine receptor 2A (Homo sapiens) (UniProt P28223). Kind of assay: 5-hydroxytryptamine receptor 2A (HTR2A) small molecule antagonists, cell-based qHTS assay (AID 1963586). Also: nearly all actives have a fitted effect of over 45% in size. In outline:
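CHO cells stably expressing human HTR2A were plated for 18 h at 37 C, then loaded with calcium dye for 1 h. Compounds were preincubated 5 min at room temperature before DOI (4 nM solution) was added. Kinetic fluorescence was read for 3 min.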

Assay [16] has the same target. Kind of assay: 5-hydroxytryptamine receptor 2A (HTR2A) small molecule agonists, cell-based qHTS assay (AID 1963587). Also: nearly all actives have a fitted effect of over 30% in size. The essentials: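 Kinetic calcium-flux fluorescence (2 min, 1 sec intervals) after compound addition in agonist mode. HTR2A-CHO cells were cultured 18 h, then dye-loaded 1 h at 37 C.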
For assay [17], the target named is Muscarinic acetylcholine receptor M1 (Homo sapiens) (UniProt P11229). Kind of assay: Cholinergic receptor muscarinic 1 (CHRM1) small molecule antagonists, cell-based qHTS assay (AID 1963588). Also: nearly all actives have a fitted effect of over 40% in size. In outline:
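Compounds were tested at 15 concentrations in three independent runs. Dye-loaded CHRM1-CHO cells were exposed 5 min at room temperature before stimulation by acetylcholine added at 50nM. Intracellular calcium was read kinetically on FDSS for 3 min.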

For assay [18] the target is unchanged. Kind of assay: Cholinergic receptor muscarinic 1 (CHRM1) small molecule agonists, cell-based qHTS assay (AID 1963589). Also: nearly all actives have a fitted effect of over 35% in size. Also: potency is read from the fitted curve at half-maximal effect. The essentials: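 Agonist-mode calcium-flux screen: compounds at 15 concentrations, three independent runs, were pin-transferred onto dye-loaded human CHRM1-CHO cells. Fluorescence was then recorded kinetically every second over minutes.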

The text below walks through data of PubChem BioAssay (Tox21).

Several values for one entry are separate records, joined by “and”; a condition that tells them apart may be missing. Equal values may be shown once. Records with an inconclusive call do not appear. Activity calls are given as the source filed them. Unless noted, calls follow the shape of the full dose curve.

Chain of KiSS-1 receptor (Homo sapiens) (Q969F8 whole entry, looked up): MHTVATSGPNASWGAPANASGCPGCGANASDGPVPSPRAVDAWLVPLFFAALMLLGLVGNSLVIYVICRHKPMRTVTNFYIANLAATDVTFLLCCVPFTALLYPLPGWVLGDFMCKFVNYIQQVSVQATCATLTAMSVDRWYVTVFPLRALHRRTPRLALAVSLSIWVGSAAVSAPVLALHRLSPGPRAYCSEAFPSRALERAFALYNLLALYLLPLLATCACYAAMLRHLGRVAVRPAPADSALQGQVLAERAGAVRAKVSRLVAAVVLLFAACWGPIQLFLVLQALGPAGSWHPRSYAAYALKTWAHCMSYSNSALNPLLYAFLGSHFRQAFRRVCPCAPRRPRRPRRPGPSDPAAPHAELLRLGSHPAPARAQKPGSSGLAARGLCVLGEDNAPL
Chain of Muscarinic acetylcholine receptor M1 (Homo sapiens) (P11229 whole entry, looked up): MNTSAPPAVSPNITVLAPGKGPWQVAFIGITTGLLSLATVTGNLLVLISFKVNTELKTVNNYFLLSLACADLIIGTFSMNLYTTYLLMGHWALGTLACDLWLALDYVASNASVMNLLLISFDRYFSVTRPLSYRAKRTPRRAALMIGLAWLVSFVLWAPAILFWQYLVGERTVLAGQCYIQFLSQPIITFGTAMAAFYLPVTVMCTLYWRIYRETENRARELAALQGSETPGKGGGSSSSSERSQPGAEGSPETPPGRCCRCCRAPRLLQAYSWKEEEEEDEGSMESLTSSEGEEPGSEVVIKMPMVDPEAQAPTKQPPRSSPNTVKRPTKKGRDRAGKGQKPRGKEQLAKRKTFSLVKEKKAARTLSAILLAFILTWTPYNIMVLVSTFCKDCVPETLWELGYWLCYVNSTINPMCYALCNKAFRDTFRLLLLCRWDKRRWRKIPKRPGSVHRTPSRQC
Chain of D(2) dopamine receptor (Homo sapiens) (P14416 whole entry, looked up): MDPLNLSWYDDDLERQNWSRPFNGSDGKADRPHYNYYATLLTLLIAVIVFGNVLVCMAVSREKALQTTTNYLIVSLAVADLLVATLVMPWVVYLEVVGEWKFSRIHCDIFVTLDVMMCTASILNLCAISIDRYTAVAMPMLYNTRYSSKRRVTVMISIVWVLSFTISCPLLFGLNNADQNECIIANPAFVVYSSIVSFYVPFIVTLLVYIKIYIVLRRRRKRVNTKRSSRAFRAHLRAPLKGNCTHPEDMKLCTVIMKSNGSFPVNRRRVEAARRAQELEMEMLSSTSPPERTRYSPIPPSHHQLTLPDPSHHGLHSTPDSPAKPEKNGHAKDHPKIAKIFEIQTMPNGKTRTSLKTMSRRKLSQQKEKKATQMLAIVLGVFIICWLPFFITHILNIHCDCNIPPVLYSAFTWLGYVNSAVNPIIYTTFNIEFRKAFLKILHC
Chain of 5-hydroxytryptamine receptor 2A (Homo sapiens) (P28223 whole entry, looked up): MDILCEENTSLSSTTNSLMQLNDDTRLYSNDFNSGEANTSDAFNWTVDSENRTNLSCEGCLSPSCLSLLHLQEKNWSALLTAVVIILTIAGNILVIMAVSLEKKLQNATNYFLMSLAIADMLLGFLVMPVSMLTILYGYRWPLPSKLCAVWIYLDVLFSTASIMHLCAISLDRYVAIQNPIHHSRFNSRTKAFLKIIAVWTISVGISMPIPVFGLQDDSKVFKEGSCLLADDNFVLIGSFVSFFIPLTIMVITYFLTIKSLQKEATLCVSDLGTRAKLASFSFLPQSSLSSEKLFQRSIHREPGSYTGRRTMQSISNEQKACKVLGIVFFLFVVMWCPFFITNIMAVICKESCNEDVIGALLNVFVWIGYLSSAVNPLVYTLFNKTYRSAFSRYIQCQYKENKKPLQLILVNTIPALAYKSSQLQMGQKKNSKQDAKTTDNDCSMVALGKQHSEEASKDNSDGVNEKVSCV

As to `CCC1(c2ccc(N)cc2)CCC(=O)NC1=O` (stereo not given), the Potency result in assay [1], in assay [2], in assay [3], in [4], in [5] and in assay [6] was “inactive” throughout. The Potency entry in [7], in assay [8], in assay [9], in [10], in assay [11] and in [12] was “inactive” throughout. Further, the Potency result in [13] and in [14] was “inactive” throughout.
Turning to `O=S(=O)(O)OOS(=O)(=O)O`, the Potency entry in assay [1], in [2], in [3], in assay [4], in assay [5] and in assay [6] was “inactive” in each case. In addition, the Potency entry in assay [7], in assay [8], in assay [15], in assay [16], in assay [17] and in assay [18] was “inactive” each time. Also, the Potency result in assay [10], in assay [11], in [13] and in [14] was “inactive” throughout.
Consider `C[N+](C)(C)Cc1ccccc1`, for which the Potency result in assay [1], in [2], in assay [3], in assay [4], in assay [5] and in assay [6] was “inactive” in each case. Also, the Potency entry in [7], in assay [8], in assay [15], in assay [16], in assay [17] and in assay [9] was “inactive” throughout. For the same compound, the Potency entry in [10], in assay [11], in assay [13] and in assay [14] was “inactive” in each case. In assay [18], the Potency was 3.07 µM (active) and 5.49 µM (active).
Consider `CCC(C)(CC)c1cc(NC(=O)c2c(OC)cccc2OC)on1`, for which the Potency result in assay [1], in assay [2], in [3], in assay [4], in [5] and in assay [6] was “inactive” throughout. In addition, the Potency entry in assay [7], in [8], in assay [15], in [16], in assay [18] and in assay [10] was “inactive” in each case. For the same compound, the Potency result in assay [11], in assay [13] and in assay [14] was “inactive” throughout.
Consider `C#CCN(C)[C@H](C)Cc1ccccc1`, for which the Potency entry in assay [1], in [2], in assay [3], in assay [4], in [5] and in assay [6] was “inactive” in each case. Moreover, the Potency entry in assay [7], in assay [8], in assay [9], in assay [10], in [11] and in [12] was “inactive” in each case. Further, in assay [14], the Potency result was “inactive”.
With `C=CC(Cl)CCl` (stereo not given), the Potency result in assay [1], in assay [2], in [3], in [4], in [5] and in assay [6] was “inactive” each time. In addition, the Potency result in assay [7], in [8], in assay [15], in assay [16], in assay [17] and in assay [18] was “inactive” throughout. Also, the Potency result in assay [9], in [10], in assay [11], in assay [13] and in assay [14] was “inactive” throughout.
As to `CCNCC`, the Potency result in assay [1], in [2], in [3], in assay [4], in [5] and in assay [6] was “inactive” each time. The Potency result in assay [7], in assay [8], in [15], in assay [16], in assay [17] and in [9] was “inactive” throughout. For the same compound, the Potency result in assay [10], in assay [11], in assay [12], in assay [13] and in [14] was “inactive” throughout.
On to `Clc1ccccc1-c1nnc(-c2ccccc2Cl)nn1`, for which the Potency entry in assay [1], in [3], in assay [4], in assay [5], in assay [6] and in assay [7] was “inactive” throughout. For the same compound, the Potency entry in assay [8], in [15], in [16], in [9], in assay [10] and in assay [11] was “inactive” in each case. For the same compound, the Potency result in assay [12], in [13] and in assay [14] was “inactive” throughout. Besides, in [2], the Potency was 19.2 µM (active) and 5.43 µM (active).
